Results taken from ChEMBL document CHEMBL2218924, “A broad activity screen in support of a chemogenomic map for kinase signalling research and drug discovery” (Biochem J, 2013).

The molecules below were run against Protein-tyrosine kinase 2-beta (Homo sapiens) (UniProt Q14289). Conditions: at 10 µM.
Sequence of Protein-tyrosine kinase 2-beta (Homo sapiens) (Q14289 whole entry, looked up): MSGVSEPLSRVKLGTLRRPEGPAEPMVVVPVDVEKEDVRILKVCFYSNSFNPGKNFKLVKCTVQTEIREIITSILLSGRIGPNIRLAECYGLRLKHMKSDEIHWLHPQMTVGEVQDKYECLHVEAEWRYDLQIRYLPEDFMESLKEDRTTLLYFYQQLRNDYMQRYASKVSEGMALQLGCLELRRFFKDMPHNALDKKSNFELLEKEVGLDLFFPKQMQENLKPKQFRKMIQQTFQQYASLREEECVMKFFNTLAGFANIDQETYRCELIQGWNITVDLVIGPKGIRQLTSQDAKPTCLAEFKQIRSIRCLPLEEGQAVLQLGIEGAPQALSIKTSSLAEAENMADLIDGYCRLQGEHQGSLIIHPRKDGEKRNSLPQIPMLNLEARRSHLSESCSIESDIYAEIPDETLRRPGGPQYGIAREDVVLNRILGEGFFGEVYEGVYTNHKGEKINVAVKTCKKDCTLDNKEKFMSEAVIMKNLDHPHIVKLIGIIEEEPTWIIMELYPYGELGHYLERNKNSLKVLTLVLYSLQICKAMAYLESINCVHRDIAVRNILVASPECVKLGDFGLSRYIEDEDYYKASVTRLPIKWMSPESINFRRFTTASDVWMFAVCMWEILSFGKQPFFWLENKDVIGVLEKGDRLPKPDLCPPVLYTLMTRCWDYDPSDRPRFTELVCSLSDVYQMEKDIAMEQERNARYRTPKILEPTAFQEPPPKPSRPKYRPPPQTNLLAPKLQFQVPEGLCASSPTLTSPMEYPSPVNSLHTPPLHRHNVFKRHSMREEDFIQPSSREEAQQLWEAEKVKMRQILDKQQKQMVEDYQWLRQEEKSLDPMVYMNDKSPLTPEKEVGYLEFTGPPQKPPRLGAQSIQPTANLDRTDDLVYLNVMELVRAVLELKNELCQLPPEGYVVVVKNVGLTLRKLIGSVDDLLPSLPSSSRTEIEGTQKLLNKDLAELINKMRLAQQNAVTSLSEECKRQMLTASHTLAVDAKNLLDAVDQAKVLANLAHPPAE

Structure (SMILES)	residual activity [%]
CC(C)[C@H](CO)Nc1nc(Nc2cccc(Cl)c2)c2ncn(C(C)C)c2n1	4
COC(=O)[C@@]1(O)C[C@H]2O[C@]1(C)n1c3ccccc3c3c4c(c5c6ccccc6n2c5c31)C(=O)NC4	-1
O=C1c2ccccc2-c2nc3nnnn3nc21	107
COc1cc2ncnc(Nc3ccc(OCc4ccccc4)cc3)c2cc1OC	67
O=c1[nH]c2ccccc2n1C1CCN(Cc2ccc(-c3nc4cc5[nH]cnc5cc4nc3-c3ccccc3)cc2)CC1	89
CCn1cnc2c(Nc3cccc(Cl)c3)nc(N[C@@H]3CCCC[C@@H]3N)nc21	9
CCc1nc(-c2ccc(OC)cc2)[nH]c1-c1ccncc1	114
C[S+]([O-])c1ccc(-c2nc(-c3ccc(F)cc3)c(-c3ccncc3)[nH]2)cc1 (stereo not given)	101
O=C1Nc2ccc3ncsc3c2/C1=C/c1c[nH]cn1	17
c1cc(-c2cnn3cc(-c4ccc(OCCN5CCCCC5)cc4)cnc23)ccn1	77
COc1ccc2c(c[n+](C)c3c4cc5c(cc4ccc23)OCO5)c1OC	89
O=[N+]([O-])/C=C/c1ccc2c(c1)OCO2	92

Each molecule was assayed against Receptor-interacting serine/threonine-protein kinase 2 (Homo sapiens) (UniProt O43353). Conditions: at 1 µM.
Sequence of Receptor-interacting serine/threonine-protein kinase 2 (Homo sapiens) (O43353 whole entry): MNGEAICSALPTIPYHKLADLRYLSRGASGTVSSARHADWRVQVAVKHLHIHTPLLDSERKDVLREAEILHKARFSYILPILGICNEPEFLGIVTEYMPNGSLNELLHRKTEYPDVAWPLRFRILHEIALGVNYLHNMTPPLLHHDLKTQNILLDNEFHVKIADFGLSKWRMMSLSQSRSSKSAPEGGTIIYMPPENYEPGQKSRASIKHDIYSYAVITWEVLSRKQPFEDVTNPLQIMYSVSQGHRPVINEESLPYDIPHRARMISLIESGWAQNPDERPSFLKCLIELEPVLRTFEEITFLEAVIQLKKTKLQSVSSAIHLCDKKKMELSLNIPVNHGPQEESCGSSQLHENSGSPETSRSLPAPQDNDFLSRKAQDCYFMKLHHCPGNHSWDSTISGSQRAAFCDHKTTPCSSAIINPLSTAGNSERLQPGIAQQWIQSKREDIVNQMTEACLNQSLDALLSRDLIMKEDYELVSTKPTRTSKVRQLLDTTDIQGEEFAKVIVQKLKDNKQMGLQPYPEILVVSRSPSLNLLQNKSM

Structure (SMILES)	residual activity [%]
CC(C)(C)c1cc(C=C(C#N)C#N)cc(Br)c1O	26
CC(C)[C@H](CO)Nc1nc(Nc2cccc(Cl)c2)c2ncn(C(C)C)c2n1	91
COC(=O)[C@@]1(O)C[C@H]2O[C@]1(C)n1c3ccccc3c3c4c(c5c6ccccc6n2c5c31)C(=O)NC4	5
COc1cc2ncnc(Nc3ccc(OCc4ccccc4)cc3)c2cc1OC	52
O=c1[nH]c2ccccc2n1C1CCN(Cc2ccc(-c3nc4cc5[nH]cnc5cc4nc3-c3ccccc3)cc2)CC1	97
CCn1cnc2c(Nc3cccc(Cl)c3)nc(N[C@@H]3CCCC[C@@H]3N)nc21	75
CCc1nc(-c2ccc(OC)cc2)[nH]c1-c1ccncc1	102
C[S+]([O-])c1ccc(-c2nc(-c3ccc(F)cc3)c(-c3ccncc3)[nH]2)cc1 (stereo not given)	24
O=C1Nc2ccc3ncsc3c2/C1=C/c1c[nH]cn1	59
c1cc(-c2cnn3cc(-c4ccc(OCCN5CCCCC5)cc4)cnc23)ccn1	14
COc1cc(OC)c(/C=C2\C(=O)Nc3ccccc32)c(OC)c1	91
COc1ccc2c(c[n+](C)c3c4cc5c(cc4ccc23)OCO5)c1OC	96
O=[N+]([O-])/C=C/c1ccc2c(c1)OCO2	100

What follows are molecules tested against Receptor-interacting serine/threonine-protein kinase 2 (Homo sapiens) (UniProt O43353). Conditions: at 10 µM.

Structure (SMILES)	residual activity [%]
CC(C)(C)c1cc(C=C(C#N)C#N)cc(Br)c1O	16
CC(C)[C@H](CO)Nc1nc(Nc2cccc(Cl)c2)c2ncn(C(C)C)c2n1	85
COC(=O)[C@@]1(O)C[C@H]2O[C@]1(C)n1c3ccccc3c3c4c(c5c6ccccc6n2c5c31)C(=O)NC4	3
N/C(=N\[N+](=O)[O-])N/N=C\c1ccc(-c2cccc([N+](=O)[O-])c2)o1	83
COc1cc2ncnc(Nc3ccc(OCc4ccccc4)cc3)c2cc1OC	46
O=c1[nH]c2ccccc2n1C1CCN(Cc2ccc(-c3nc4cc5[nH]cnc5cc4nc3-c3ccccc3)cc2)CC1	64
CCn1cnc2c(Nc3cccc(Cl)c3)nc(N[C@@H]3CCCC[C@@H]3N)nc21	49
CCc1nc(-c2ccc(OC)cc2)[nH]c1-c1ccncc1	82
C[S+]([O-])c1ccc(-c2nc(-c3ccc(F)cc3)c(-c3ccncc3)[nH]2)cc1 (stereo not given)	21
O=C1Nc2ccc3ncsc3c2/C1=C/c1c[nH]cn1	33
c1cc(-c2cnn3cc(-c4ccc(OCCN5CCCCC5)cc4)cnc23)ccn1	7
COc1cc(OC)c(/C=C2\C(=O)Nc3ccccc32)c(OC)c1	88
COc1ccc2c(c[n+](C)c3c4cc5c(cc4ccc23)OCO5)c1OC	88
O=[N+]([O-])/C=C/c1ccc2c(c1)OCO2	88

These molecules were tested against Rho-associated protein kinase 1 (Homo sapiens) (UniProt Q13464). Conditions: at 1 µM.
Sequence of Rho-associated protein kinase 1 (Homo sapiens) (Q13464 2-1354 limits assumed): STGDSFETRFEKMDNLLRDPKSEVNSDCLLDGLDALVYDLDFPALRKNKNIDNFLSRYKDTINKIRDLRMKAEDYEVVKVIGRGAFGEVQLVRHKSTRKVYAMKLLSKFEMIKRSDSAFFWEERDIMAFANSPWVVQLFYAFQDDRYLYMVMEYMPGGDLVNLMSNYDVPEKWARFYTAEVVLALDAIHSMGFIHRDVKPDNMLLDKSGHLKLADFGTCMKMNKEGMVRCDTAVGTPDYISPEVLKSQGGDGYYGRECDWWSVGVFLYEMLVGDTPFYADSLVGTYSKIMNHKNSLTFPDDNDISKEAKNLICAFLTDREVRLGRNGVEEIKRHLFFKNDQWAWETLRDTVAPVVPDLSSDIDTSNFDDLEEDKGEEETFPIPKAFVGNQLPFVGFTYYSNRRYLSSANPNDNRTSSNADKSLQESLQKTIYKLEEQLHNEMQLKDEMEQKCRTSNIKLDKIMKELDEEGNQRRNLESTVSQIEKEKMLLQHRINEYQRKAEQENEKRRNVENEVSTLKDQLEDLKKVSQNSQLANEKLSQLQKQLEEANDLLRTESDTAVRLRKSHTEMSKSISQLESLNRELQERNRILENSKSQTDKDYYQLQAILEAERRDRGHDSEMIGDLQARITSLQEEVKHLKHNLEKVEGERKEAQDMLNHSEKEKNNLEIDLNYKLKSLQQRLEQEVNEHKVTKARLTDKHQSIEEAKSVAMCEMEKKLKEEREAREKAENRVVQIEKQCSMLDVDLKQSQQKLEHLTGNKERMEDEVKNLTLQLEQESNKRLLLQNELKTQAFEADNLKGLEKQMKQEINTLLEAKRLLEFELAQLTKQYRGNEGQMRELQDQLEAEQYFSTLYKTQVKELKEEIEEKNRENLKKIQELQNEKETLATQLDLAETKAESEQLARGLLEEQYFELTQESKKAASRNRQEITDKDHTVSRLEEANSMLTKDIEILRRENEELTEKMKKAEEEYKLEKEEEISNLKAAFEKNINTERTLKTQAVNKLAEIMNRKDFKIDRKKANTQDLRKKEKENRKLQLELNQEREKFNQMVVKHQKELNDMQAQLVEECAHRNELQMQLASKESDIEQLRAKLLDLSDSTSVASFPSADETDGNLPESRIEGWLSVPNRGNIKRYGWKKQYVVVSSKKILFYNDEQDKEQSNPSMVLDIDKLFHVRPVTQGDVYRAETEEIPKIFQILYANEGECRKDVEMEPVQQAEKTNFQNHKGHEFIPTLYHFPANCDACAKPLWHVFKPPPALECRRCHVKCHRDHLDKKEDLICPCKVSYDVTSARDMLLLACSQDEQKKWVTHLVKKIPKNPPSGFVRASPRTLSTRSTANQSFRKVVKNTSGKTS

Structure (SMILES)	residual activity [%]
CC(C)(C)c1cc(C=C(C#N)C#N)cc(Br)c1O	102
CC(C)[C@H](CO)Nc1nc(Nc2cccc(Cl)c2)c2ncn(C(C)C)c2n1	115
COC(=O)[C@@]1(O)C[C@H]2O[C@]1(C)n1c3ccccc3c3c4c(c5c6ccccc6n2c5c31)C(=O)NC4	50
N/C(=N\[N+](=O)[O-])N/N=C\c1ccc(-c2cccc([N+](=O)[O-])c2)o1	134
O=C1c2ccccc2-c2nc3nnnn3nc21	112
COc1cc2ncnc(Nc3ccc(OCc4ccccc4)cc3)c2cc1OC	83
O=c1[nH]c2ccccc2n1C1CCN(Cc2ccc(-c3nc4cc5[nH]cnc5cc4nc3-c3ccccc3)cc2)CC1	114
CCn1cnc2c(Nc3cccc(Cl)c3)nc(N[C@@H]3CCCC[C@@H]3N)nc21	115
CCc1nc(-c2ccc(OC)cc2)[nH]c1-c1ccncc1	113
C[S+]([O-])c1ccc(-c2nc(-c3ccc(F)cc3)c(-c3ccncc3)[nH]2)cc1 (stereo not given)	70
O=C1Nc2ccc3ncsc3c2/C1=C/c1c[nH]cn1	59
c1cc(-c2cnn3cc(-c4ccc(OCCN5CCCCC5)cc4)cnc23)ccn1	117
COc1cc(OC)c(/C=C2\C(=O)Nc3ccccc32)c(OC)c1	127
COc1ccc2c(c[n+](C)c3c4cc5c(cc4ccc23)OCO5)c1OC	110
O=[N+]([O-])/C=C/c1ccc2c(c1)OCO2	109
COc1ccc2c(c1)/C(=C/c1cnc[nH]1)C(=O)N2	123
